# Measurements as given in PubChem BioAssay AID2315 (National Center for Advancing Translational Sciences (NCATS), 2010).
# Out of some 290,000 compounds screened, about 27,000 (9.3%) were called active. Rule as the data show it: active = inhibition mostly above about 28% (no sharp cut-off); inactive = mostly below about 43%. The entries come from a sample that favours actives as a whole.
# Experiment: A qHTS for Small Molecule Inhibitors of Shiga Toxin; also: 0% is about no effect
# Settings: Vero cells, Shiga toxin protein synthesis inhibition reporter; at 38.7 µM, active compounds read high
row,Compound,inhibition
1,CCC(C)[C@H](NC(=O)N1CCn2c1nc1ccccc12)C(=O)NCc1ccc(OC)cc1 (stereo partly specified),13.9% (inactive)
2,O=C(N/N=C\c1ccc(-c2ccc(Cl)c(Cl)c2)o1)C(=O)N1CCCC1,-9.82% (inactive)
3,COc1ccccc1Cc1nc(-c2ccc(C)cc2)no1,57.4% (active)
4,CN(NS(=O)(=O)c1cccs1)c1ncc(C(F)(F)F)cc1Cl,-2.15% (inactive)
5,Cc1nn(CC(=O)N/N=C/c2ccc(F)cc2)c(C)c1[N+](=O)[O-],-12.8% (inactive)
6,Cc1onc(-c2ccccc2)c1C(=O)N1CCN(S(=O)(=O)c2ccccc2C(F)(F)F)CC1,61.7% (inactive)
7,COc1ccc(C(=O)NC(=S)Nc2ccc(Cl)cn2)cc1OC,4.19% (inactive)
8,Cc1ccccc1CN(c1ccc(C(=O)NCC2CCCO2)cc1)S(C)(=O)=O (stereo unspecified),-12.3% (inactive)
9,CC(C)/C=N/NC(=O)c1cc(Br)ccc1O,30.6% (inactive)
10,CCOC(=O)c1c(NC(=O)C2CCN(S(=O)(=O)c3ccc(Cl)cc3)CC2)sc2c1CCCC2,45.1% (active)
11,CCOc1ccc(N2CC(C(=O)NCc3ccccn3)CC2=O)cc1 (stereo unspecified),-7.37% (inactive)
12,Cc1cc(C)nc(N2CCC(C(=O)Nc3ccc4c(c3)OCCO4)CC2)n1,51.5% (inactive)
13,COc1cc(/C=N\NC(=O)CNC(=O)c2cccc([N+](=O)[O-])c2)ccc1O,-6.08% (inactive)
14,CC(=O)c1ccc(OCC(O)CN2CCN(S(=O)(=O)c3cccc(Br)c3)CC2)cc1 (stereo unspecified),-10% (inactive)
15,Cc1nc2ccccc2nc(C)c1=NOCc1ccc(Cl)cc1Cl,112% (active)
16,CC1CCC(NC(=O)c2ccc(N3CCCC3=O)cc2)CC1 (stereo unspecified),56.6% (active)
17,CCC(=O)Nc1ccc(C(=O)NNC(=O)c2ccc(Cl)cc2)cc1,21.7% (inactive)
18,COc1c(Cl)cc(C(=O)Nc2ccc(Cl)cn2)cc1Cl,8.12% (inactive)
19,COc1ccc2[nH]cc(/C=C(/C#N)S(=O)(=O)c3ccccc3)c2c1,-6.23% (inactive)
20,COC(=O)c1[nH]c2ccc(Br)cc2c1NC(=O)Oc1ccccc1,51.9% (active)
21,Cn1cncc1COC(=O)c1ccc(Cl)cc1,0.74% (inactive)
22,Cc1ccc(NS(=O)(=O)c2cc3c(cc2C)NC(=O)CO3)cc1,-3.52% (inactive)
23,COc1ccc(CN(C)C(=O)c2cc(-c3ccc(C)cc3C)nc3ccccc23)c(OC)c1OC,-8.91% (inactive)
24,Cn1nnc(NC(=O)CSc2ncn[nH]2)n1,-18.1% (inactive)

row,Compound,inhibition
1,CC1=Nn2c(nnc2-c2ccccc2)SC1,-3.08% (inactive)
2,COc1ccc(NC(=O)CCn2ccnc2)c(OC)c1,-6.3% (inactive)
3,Cc1ccc(C(=O)N2CC(=O)Nc3ccc(F)cc3C2c2ccc(F)cc2)cc1 (stereo unspecified),2.9% (inactive)
4,Cc1cccc(CN2CCC(n3nccc3NC(=O)c3ccccc3C)CC2)n1,-8.84% (inactive)
5,Cc1cc(NC(=O)COc2ccc(Cl)cc2Cl)n(CCC#N)n1,87.8% (inactive)
6,O=C(CSc1nccc(=O)[nH]1)Nc1ccc(N2CCOCC2)c(Cl)c1,-5.56% (inactive)
7,Cc1ccc(CC2CC(=O)N(c3cc(C)ccc3C)C2=O)cc1 (stereo unspecified),-11.4% (inactive)
8,CC(=O)Nc1ccc(S(=O)(=O)N2CCC(NC(=O)c3ccccc3)CC2)cc1,37.8% (inactive)
9,O=[N+]([O-])c1ccccc1NCc1ccc(Cl)cc1,48.7% (active)
10,CSCc1nnc(NC(=O)c2ccc(S(=O)(=O)N3CCCCC3C)cc2)o1 (stereo unspecified),-11% (inactive)
11,CCOC(=O)N1CCN(C(=O)c2ccc3c(c2)N(Cc2ccc(C)cc2)CCS3)CC1,-7.18% (inactive)
12,O=C(c1ccc(S(=O)(=O)N2CCCC2)cc1)N1CCN(c2ccccc2F)CC1,-13.1% (inactive)
13,Cc1nc2ccc(NC(=O)C(F)(F)F)cc2o1,-11.6% (inactive)
14,O=c1c2cc(Br)ccc2nc(-c2cccc(Cl)c2)n1O,0.78% (inactive)
15,COc1ccccc1OCCCC(=O)Nc1ccc2c(c1)OCCO2,20.5% (inactive)
16,CCn1c(=S)sc2c(=O)n(CC(=O)Nc3cccc(Br)c3)c(C)nc21,13.8% (inactive)
17,O=C(c1ccco1)N1CCN(C(=O)c2cc(-c3ccccc3F)no2)CC1,66.3% (active)
18,Cc1ccc2c(c1)c1ncn(CCC3=CCCCC3)c(=O)c1n2C,1.3% (inactive)
19,COc1ccc2[nH]c3nc(SCC(=O)NC4CC4)nnc3c2c1,-7.63% (inactive)
20,Cc1ccnc(NC(=O)CCC(=O)N(CC(=O)NCc2ccccc2)Cc2ccco2)c1,-4.34% (inactive)
21,COc1ccc(CN2CCNC(=O)C2CC(=O)NCc2cn[nH]c2-c2ccccc2)c(F)c1 (stereo unspecified),-2.54% (inactive)
22,COc1ccc(NC(=O)CCCC(=O)c2ccccc2)cc1,6.27% (inactive)
23,O=C(Nc1ccc(Cl)cc1)Nc1nnc(/C=C/c2ccccc2)s1,-5.24% (inactive)
24,COc1cc(C2NC(=O)NC(c3ccccc3)=C2C(C)=O)c(Br)cc1OCC(N)=O (stereo unspecified),-4.39% (inactive)

row,Compound,inhibition
1,CCOC(=O)N1CCC(N2Cc3cccc(C(=O)Nc4c(C)cccc4CC)c3C2=O)CC1,3.74% (inactive)
2,CCCCSc1nnc(-c2ccc(NC(=O)CC)cc2)n1C,-10.7% (inactive)
3,CC(NC(=O)Cn1cc(C(F)(F)F)cc(Cl)c1=O)c1ccccc1 (stereo unspecified),-1.42% (inactive)
4,NS(=O)(=O)c1ccc(CCNS(=O)(=O)c2cccc3cccnc23)cc1,-5.83% (inactive)
5,CC(=O)c1cc2c(cc1NC(=O)Cn1nc(-c3ccc(F)cc3)ccc1=O)OCO2,20.6% (inactive)
6,CCN(CC)CCN(C(=O)c1cc(Cl)sc1Cl)c1nc2cc3c(cc2s1)OCO3,6.7% (inactive)
7,CCNC(=S)N(CCN(CC)CC)Cc1cc2cc3c(cc2[nH]c1=O)OCO3,-7.63% (inactive)
8,Cc1c(C)c2ccc(OCC(=O)N3CCN(c4cccc(Cl)c4)CC3)cc2oc1=O,-20.7% (inactive)
9,O=C1c2ccccc2C(=O)c2c1cccc2N1CCN(CCO)CC1,75.3% (active)
10,C(=N\n1cnnc1)/c1cccnc1,2.15% (inactive)
11,CCn1c(CNc2ccc(OC)cc2)nnc1SCC(=O)c1ccc(OC)cc1,-15.6% (active)
12,S=c1[nH]nc(Nc2ccccc2)s1,-13.5% (inactive)
13,O=C(O)c1ccc(NC(=O)c2ccc(COc3ccc(Cl)cc3)o2)cc1,-8.9% (inactive)
14,COc1ccc(-c2ccc(OC)c(C3C4C=CCC(C)C4C(=O)N3Cc3ccccc3)c2)cc1C (stereo unspecified),31.9% (inactive)
15,O=C(CSC1=NCCS1)Nc1nc(-c2ccccc2)cs1,29.7% (inactive)
16,COc1ccc(/C=C/C(=O)Nc2cccnc2)cc1OC,51.8% (active)
17,CN(C)/C=C(/C(=O)c1ccc(Cl)cc1)S(=O)(=O)c1ccccc1,64.1% (active)
18,Cc1ccc(NC(=O)Nc2ccccc2)c(Br)c1,105% (active)
19,O=C(CSC(=S)N1CCOCC1)c1ccccc1,67.5% (active)
20,CCc1ccc(NC(=O)Nc2ccncc2)cc1,58.2% (active)
21,CC(NC(=O)COc1cccnc1[N+](=O)[O-])c1ccc(Cl)cc1Cl (stereo unspecified),-9.36% (inactive)
22,CCc1c(C)nc(N)n2c(SCC(=O)NC3CCCCC3)nnc12,-19.4% (inactive)
23,Cc1cc(C)nc(SCc2cn3c(C)cc(C)nc3n2)n1,2.5% (inactive)
24,Cc1ccc(NC(=O)c2oc3ccccc3c2C)c([N+](=O)[O-])c1,46.2% (active)

row,Compound,inhibition
1,Cc1cccc(C)c1OCCN1CCOCC1,1.56% (inactive)
2,NC(=S)N/N=C/c1coc2cc(Cl)ccc2c1=O,5.66% (inactive)
3,COc1ccc(N/C=C(\C2OC(=O)c3ccccc32)[N+](=O)[O-])cc1 (stereo unspecified),15.2% (inactive)
4,Cc1c(C(=O)NCC(c2ccco2)N2CCCC2)oc2ccc(Cl)cc12 (stereo unspecified),49.7% (inactive)
5,O=C(NCc1ccncc1)C(=O)NCC1OCCN1S(=O)(=O)c1ccc(Br)cc1 (stereo unspecified),-17% (inactive)
6,CCn1c(SCC(=O)NNC(=O)c2ccc(OC)cc2)nnc1C(C)C,-2.63% (inactive)
7,OC(CNCC1CCCO1)Cn1c2ccc(Br)cc2c2cc(Br)ccc21 (stereo unspecified),-17.6% (inactive)
8,COc1ccc(S(=O)(=O)N2CCOC2CNC(=O)C(=O)NCc2ccc(F)cc2)cc1 (stereo unspecified),-3.23% (inactive)
9,COc1ccc(C2=NOC3(CC(=O)N(c4ccc(C)cc4)C3=O)C2)cc1 (stereo unspecified),36.5% (inactive)
10,O=C(NNS(=O)(=O)c1ccc([N+](=O)[O-])cc1)C1CCCCC1,-11% (inactive)
11,CN(CCN1CCOCC1)Cc1nc(-c2ccc3c(c2)OCO3)no1,13.4% (inactive)
12,O=C(Oc1ccc(Br)cc1)c1cccnc1,22.6% (inactive)
13,Cc1nn(-c2ccccc2)c(NC(=O)c2cccs2)c(-c2ccc(Cl)cc2)c1=O,7.45% (inactive)
14,Cn1sc(NC(=O)c2ccccc2)nc1=O,33.6% (inactive)
15,COc1ccc(C2=Nc3cc(C)ccc3OC2)cc1,94% (active)
16,Nc1nonc1-n1nnc(C(=O)N/N=C/C2CCCCC2)c1-c1ccccc1,-3.16% (inactive)
17,O=C1c2ccccc2C(=O)c2c1cccc2N1CCN(Cc2ccccc2)CC1,47.7% (inactive)
18,O=C(CSc1ccccc1)Nc1ccc(C(=O)Nc2cccc(O)c2)cc1,65.7% (active)
19,O=C(Nc1ccc(N2CCOCC2)c(Cl)c1)c1ccc(S(=O)(=O)N2CCOCC2)cc1,-13.3% (inactive)
20,COC(=O)C1(C)NC(c2ccccc2OC)C2C(=O)N(c3ccccc3)C(=O)C21 (stereo unspecified),-11.2% (inactive)
21,Cn1nnc2cc(C(=O)NCCC3=CCCCC3)ccc21,64.2% (active)
22,CCN(CC)/[N+]([O-])=N/Oc1cc(O/[N+]([O-])=N/N2CCCC2CO)c([N+](=O)[O-])cc1[N+](=O)[O-] (stereo unspecified),-5.78% (inactive)
23,COc1ccccc1NC(=O)CCC(=O)N1CC(C)Oc2ccc(C)cc21 (stereo unspecified),-1.25% (inactive)
24,Cc1ccc(Cc2nc(-c3cccc(C)c3)no2)cc1,48.1% (active)
